High-throughput results from PubChem.
Hits are enriched below; roughly 19% of the tested compounds scored in any of these assays.
TDP1 cell CPT: growth inhibition of DT40 Tdp1-/-;hTDP1 cells with camptothecin (screen for TDP1 inhibitors) | chicken DT40 Tdp1-/-;hTDP1 cells + 20 nM CPT, ATP luminescence, 48 h | Potency, µM (titrated, usually from 46.2 µM), for inactives: top-dose activity change, negative = growth inhibition, most hits filed as inhibitors | hit rate 12% among 420,000; also: potency is read from the fitted curve at half-maximal effect; nearly all actives have a fitted effect of over 55% in size
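Cell growth measured by CellTiter-Glo luminescence after a minimum 48 h, 37 C compound exposure with 20 nM CPT in Tdp1-knockout DT40 cells stably expressing hTDP1, seeded 400/well; qHTS titration format.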
HT1080-NT tox: kills 2HG-producing HT-1080-NT fibrosarcoma cells; HT-1080-NT fibrosarcoma viability, CellTiter-Glo ATP luminescence, 48 h; Potency, µM (doses to about 46.1 µM), for inactives: at the top dose activity, negative = less viability, hits mostly cytotoxic; hit rate 1.6% among 360,000; AID 686970;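 also: NT is the 2HG producing partner of a matched IDH1 knockdown line; potency is read from the fitted curve at half-maximal effect; 0% = DMSO-treated cells and -100% = media-only wells without cells; nearly all actives have a fitted effect of over 55% in size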
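Viability of the 2HG-overproducing fibrosarcoma line after 48 hours of compound exposure at 37 degrees C was determined by luminescence with CellTiter-Glo, and concentration-effect curves were then fitted and categorized.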
IL-1B inflam inh: blocks inflammasome-driven IL-1 beta release; THP-1 LPS/ATP IL-1B secretion, AlphaLISA, 16 h; active compounds read low; AID 743279; hit rate 4.7% among 360,000; activity change, % at 57.5 µM; in the data active = activity change below about -50%; inconclusive = mostly about -30% to -49%
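Secreted IL-1B measured by AlphaLISA bead assay after 16 h compound exposure of THP-1 cells; compounds (final up to 57.5 uM) added 1 h before LPS (250 ng/mL) and ATP (1.25 mM) stimulation; lower signal means less secretion.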
DT40 TDP1 no CPT: qHTS for Inhibitors of human tyrosyl-DNA phosphodiesterase 1 (TDP1): qHTS in cells in absence of CPT | Potency, µM (titrated, usually from 46.2 µM), without a hit: top-dose activity change, negative = growth inhibition, usual class: inhibitors | hit rate 15% among 420,000 | DT40 Tdp1-/- hTDP1 cells, no CPT, ATP luminescence, 48 h; also: potency is read from the fitted curve at half-maximal effect; nearly all actives have a fitted effect of over 55% in size
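Chicken DT40 Tdp1-/- cells complemented with human TDP1, screened without camptothecin (DMSO vehicle only), 400 cells/well. Compounds pin-transferred, cells incubated at 37 °C for at least 48 hr. Growth read as ATP-dependent luminescence (CellTiter-Glo, 30 min at RT).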
uPA surface inh: blocks generation of uPA at the cell surface | AID 540303 | hit rate 0.31% among 330,000 | Potency, µM (titrated, usually from 38.3 µM), for inactives: at the highest dose activity change, negative = inhibition, hits mostly inhibitors | cell surface uPA generation assay, qHTS; active = well fitted inhibition curve with a large enough effect; inconclusive = small, poorly fitted or top-dose-only effect; inactive = no such curve, though single readings can be large or run the other way; tested in mouse RAW 264.7 cells; also: potency is read from the fitted curve at half-maximal effect; nearly all actives have a fitted effect of over 55% in size
HT1080 IDH1KD tx: HT-1080 IDH1 knockdown cell toxicity (counter line); HT-1080 IDH1 knockdown viability, ATP luminescence, 48 h; Potency, µM (doses to about 46.1 µM), without a hit: at the highest dose activity, negative = toxicity, actives largely listed as cytotoxic; hit rate 2% among 360,000; AID 686971;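 also: potency is read from the fitted curve at half-maximal effect; 0% = DMSO wells and -100% = cell-free medium wells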
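Assay cells: HT-1080 with IDH1 knockdown, 750 per well, RPMI/5% FBS. Exposure: 48 h at 37 °C following 2 h pre-incubation. Read: CellTiter-Glo luminescence; fitted concentration-response, curve class assigned.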
An asterisk follows results filed as active; ? = inconclusive; nt = not tested or not shown. Unless noted, calls follow the shape of the dose curve; as a rule, active = well fitted curve in the direction sought with a large enough effect; inconclusive = small, poorly fitted or top-dose-only effect, or another doubt; inactive = no such curve, though single readings can be large; an effect the other way counts as inactive or inconclusive. Unless noted, % is scaled to controls: 0 for no effect and ±100 for the full control effect.

SMILES	TDP1 cell CPT	HT1080-NT tox	IL-1B inflam inh	DT40 TDP1 no CPT	uPA surface inh	HT1080 IDH1KD tx
O=C(NC1CCCC1)C(c1ccc(F)cc1)N(Cc1ccc(F)cc1)C(=O)CCl (configuration not stated)	3.3µM*	8%	-104*	4.6µM*	3%	9%
CC(C)CN(C(=O)CCCOc1ccc(Cl)cc1Cl)c1c(N)n(Cc2ccccc2)c(=O)[nH]c1=O	?	-18%	-24	26µM*	-2%	?
O=C(c1n[nH]c2ccccc12)N1CCN(S(=O)(=O)c2ccc(Cl)cc2)CC1	?	9%	-16	18µM*	-19%	6%
O=C(CCS(=O)(=O)c1ccccc1)N(Cc1cccnc1)c1nc2ccc(F)cc2s1	3.3µM*	nt	nt	5.8µM*	nt	nt
CC(C(=O)Nc1ccccc1-c1ccccc1)N1CCN(Cc2ccccc2)CC1 (configuration not stated)	?	-14%	-54*	?	2%	-9%
Cc1ccc(-c2noc(-c3cccs3)n2)cc1	6%	0%	-8	2%	-21%	6%
CC/C(=N\Nc1ccc([N+](=O)[O-])cc1)c1ccccc1	?	-24%	-51*	?	-24%	-28%
COc1ccc(/C=N/NC(=O)COc2cc(C)cc(C)c2)cc1COC(C)=O	-1%	1%	14	?	1%	3%
O=C1NC(c2ccccc2)=C(c2ccc3ccccc3n2)C(c2ccccc2)N1 (configuration not stated)	?	-10%	3	26µM*	7%	-14%
CCOc1ccc(-c2c[n+]3c(n2-c2ccccc2)CCCCC3)cc1	0.082µM*	?	?	0.0073µM*	?	18µM*
C/C(=N/NC(=O)c1cccs1)c1ccco1	-7%	5%	12	-19%	-5%	8%
CC(=O)c1cccc(NC(=O)CN2C(=O)NC3(CCCCCCC3)C2=O)c1	?	6%	10	-28%	nt	?
COC1=C(C)C(O)=C(C(=O)/C=C/c2ccccc2)C(=O)C1(C)C	?	-9%	?	?	?	-1%
C/C(=N/NC(=O)c1nnn(-c2nonc2N)c1COc1ccccc1)c1ccccc1	-8%	-1%	6	4%	-25%	1%
CC(=O)Nc1ccc(NC(=O)C(NC(=O)C2CCC(C)CC2)C(C)C)cc1 (configuration not stated)	-11%	nt	nt	-16%	nt	nt
Cc1cccc(N=C2Sc3nc4c(C)c(C)ccc4cc3CN2CCN2CCOCC2)c1	18µM*	?	-59*	23µM*	-5%	?
CC(C)c1ccccc1-n1c(SCc2cc(=O)oc3ccc4ccccc4c23)nnc1-c1cccnc1	?	-26%	-51*	15µM*	-10%	?
Cc1cc(C)c(S(=O)(=O)N(C)CC(=O)NCc2ccncc2)c(C)c1	3%	0%	25	-24%	9%	-14%
COc1ccc2nc(NC(=O)c3ccc(S(=O)(=O)N4CCCC(C)C4)cc3)sc2c1 (configuration not stated)	16µM*	nt	nt	12µM*	nt	nt
CCOC(=O)c1sc2nc(CN3CCN(c4cccc(C(F)(F)F)c4)CC3)[nH]c(=O)c2c1C	-1%	-6%	-13	-24%	-8%	1%
COc1ccc(-c2c(-c3cc(OC)c(OC)c(OC)c3)noc2C)cn1	0.58µM*	?	27	0.58µM*	?	1.5µM*
O=C(O)CCC(=O)N1N=C(c2ccc(Br)cc2)CC1c1ccc(Br)cc1 (configuration not stated)	-12%	-8%	-6	-16%	-3%	-13%
CCc1ccc(S(=O)(=O)c2nnn3c2nc(NCCNC(C)=O)c2ccccc23)cc1	-1%	29%	-64*	6%	1%	5%
O=C(NCc1ccccc1)c1cnc(N2CCCCC2)c2ccccc12	23µM*	nt	nt	?	nt	nt
COc1ccccc1N1CCN(c2nc(C)nc3c2oc2ccccc23)CC1	3.2µM*	1.1µM*	-10	2.8µM*	nt	1.3µM*
SMILES	TDP1 cell CPT	HT1080-NT tox	IL-1B inflam inh	DT40 TDP1 no CPT	uPA surface inh	HT1080 IDH1KD tx
O=C(Nc1nc2c(F)cccc2s1)c1ccc([N+](=O)[O-])o1	13µM*	1%	-12	16µM*	-11%	-7%
COC(=O)c1ccccc1NC(=O)c1nc(S(=O)(=O)Cc2ccccc2F)ncc1Cl	-11%	nt	nt	?	nt	nt
CCOC(=O)[C@]12CCC=C1N(CCC1=CCCCC1)C(=O)[C@H](CC(=O)N1CCCC1)C2	23µM*	18%	26	?	nt	9%
Cc1ccc(N(CC(=O)NCCc2ccccc2)C(=O)CCC(=O)Nc2cc(C)ccn2)cc1	-9%	?	-3	?	-13%	-9%
Cc1ccccc1OCC(=O)NNC(=O)CSc1nc(N)cc(N)n1	?	-1%	15	?	-2%	26%
COc1ccc(NC(=O)c2cc(-c3cc(Cl)ccc3C)n[nH]2)cn1	23µM*	-26%	-16	?	nt	?
CC(C)c1ccccc1NC(=O)CN(c1ccccc1)S(=O)(=O)N(C)C	?	nt	nt	-26%	nt	nt
COc1ccc(/C=C/C(=O)NC(=S)Nc2cc3oc4ccccc4c3cc2OC)cc1	9.2µM*	11%	40	?	4%	26%
COc1ccc(COC(=O)Nc2cc3c(C(F)(F)F)nn(C)c3s2)cc1	-4%	14%	-1	-2%	2%	?
CN(CC(=O)Nc1ccccc1C(=O)NC1CC1)Cc1ccc(N(C)C)cc1	4%	-2%	-23	7%	-5%	3%
CCCCn1c(N)c(N(CC(C)C)C(=O)COc2cc(C)ccc2Cl)c(=O)[nH]c1=O	7%	2%	7	-2%	2%	4%
Cc1ccccc1NC(=S)N(Cc1cccnc1)Cc1ccccc1Cl	16%	-22%	0	-28%	4%	-17%
CC(C)Sc1nc2c(c(=O)[nH]c(=O)n2C)n1Cc1ccc(Cl)cc1	?	-23%	-7	26µM*	-4%	-20%
CCN(C[C@H]1N[C@@](C)(C(=O)OC)[C@H]2C(=O)N(C)C(=O)[C@@H]12)C(=O)C1CCCCC1	-1%	11%	19	-5%	-2%	12%
CN1CCN(c2ncc3nc(-c4ccc(Cl)cc4)c(=O)n(CCC#N)c3n2)CC1	?	nt	nt	16µM*	nt	nt
CCNC(=O)C1(C)CCN(C(=O)c2cccc(OC(F)(F)F)c2)C1 (configuration not stated)	-22%	3%	-8	1%	nt	12%
CCOc1cccc(C2C=C(c3ccc4c(c3)OCO4)NC(c3ccc(Br)cc3)N2)c1O (configuration not stated)	?	nt	nt	16µM*	nt	nt
Cc1csc(SCCn2c(N3CCN(c4ccccc4)CC3)nc3c2c(=O)[nH]c(=O)n3C)n1	16µM*	-5%	-4	26µM*	-1%	6%
COc1ccc(C(=O)Nc2cccc(/C=C/c3nc4ccccc4c(=O)[nH]3)c2)cc1	9.2µM*	?	-27	6.5µM*	-9%	?
